In PubChem BioAssay (NCI):
The panel holds about 79,000 compounds, 15% with a hit somewhere; the sample as a whole holds those more often. Unmarked numbers belong to inactive results. The source made the active and inactive calls. Cut-off read from the data, not from the text of the source: active = growth inhibition above about 70%; inactive = the rest.

Test: NCI Yeast Anticancer Drug Screen. Data for the bub3 strain (AID 167)
Conditions: S. cerevisiae bub3 mutant strain, hits give high values
Description: Growth inhibition of yeast strains with defined genetic alterations is measured as a screen for potential anti-cancer activity. Selected strains with alterations in DNA damage repair or cell cycle control were exposed to compounds and growth inhibition was measured relative to vehicle treated controls. The strain used in this assay is bub3

[1] = at 5.0 µM (retest, dose inferred, filed as 0.5)
[2] = at 50.0 µM (retest, dose inferred, filed as 5.0)

| Compound | growth inhibition [1] | growth inhibition [2] | growth inhibition (at 50.0 µM) |
| --- | --- | --- | --- |
| Cc1ccc2c(c1)C1(SCC(=O)N1c1ccc(Cl)cc1)C(=O)N2 (configuration not stated) | 4% | 74% (active) | 64.9% |
| C=CCOc1ccc(-c2ccccc2)cc1C(=O)NC | -3% | 8% | 42.9% |
| O=C(O)CCc1ccc2ccccc2c1 | -6% | 18% | 53.7% |
| CC(C)c1ccc(C(=O)C2CC2)cc1 | -29% | -20% | 65.3% |
| COc1ccc(CN2COc3c(cc(Cl)c4cccnc34)C2)cc1 | -2% | 99% (active) | 99.4% (active) |
| C1=NC(N(Cc2ccccc2)Cc2ccccc2)N(Cc2ccccc2)N1 (configuration not stated) | -14% | 96% (active) | 92.2% (active) |
| CC(=O)OCC1OC(SSc2ccccc2)C(OC(C)=O)C(OC(C)=O)C1OC(C)=O (configuration not stated) | -12% | 8% | 8.5% |
| O=C(/C=C\c1cccc2ccccc12)c1ccccn1 | 20% | 99% (active) | 97% (active) |
| Cn1c2c(c3ccccc31)CCN(CCN1CCN(c3cccc(Cl)c3)CC1)C2=O | -17% | -17% | 87.8% (active) |
| Cc1ccccc1-n1c(N)c(-c2nc3ccccc3[nH]2)sc1=S | 41% | 55% | 83.1% (active) |
| COc1ccc(/C=C2\Sc3scc(-c4ccc([N+](=O)[O-])cc4)[n+]3C2=O)cc1OC | 9% | 16% | 83% (active) |
| O=C(N/C(=C\c1nc2ccccc2s1)c1ccccc1O)c1ccccc1 | -5% | 75% (active) | 32.4% |
| CCOC(=O)C1=C(N)N(S(=O)(=O)c2ccc(C)cc2)CCC(C(=O)OC)=C1 | 1% | -4% | 26.2% |
| COc1ccc(C(=O)Nc2ccccc2OC)cc1 | 6% | 20% | 10.7% |
